Bioassay records deposited in PubChem BioAssay by several laboratories.
DAX1 inh-1: DAX1 (NR0B1) inhibitors on StAR promoter, primary screen, cell-based, luminescence, SF-1 (NR5A1), full-length DAX-1; actives 1.1% (n = 370,000); inhibition, % at 6.8 µM; HEK293T StAR-luciferase reporter, SF-1/DAX-1 repression relief; AID 652010, 2013;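 active = inhibition above the mean over all tested compounds plus 3 SD, cut at about 3.6% in these data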;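 also: higher inhibition means more luminescence from relief of DAX-1 repression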
hcDAF12 agonist: H. contortus DAF-12 nuclear receptor activators, primary screen, cell-based, luminescence, HEK293, lit1-tk-luc reporter; HEK293 hcDAF-12 lit1-tk-luc reporter; 0% DMSO, 100% Δ7-dafachronic acid; activation, % at 6.8 µM; actives 1.4% (n = 370,000); AID 652067, 2013;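 active = activation above the mean of all tested compounds plus 3 SD, cut at about 5.5% in these data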
hgDAF-12 ag: H. glycines DAF-12 receptor agonists, primary screen, cell-based, luminescence, HEK293, GAL4 fusion, UAS-luciferase. Nuclear hormone receptor DAF-12 (Heterodera glycines), GAL4 fusion. HEK293 GAL4-hgDAF12 UAS-luciferase reporter, agonist luminescence; normalized to butyrate control. activation, % at 6.8 µM. actives 1.8% (n = 370,000);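 active = activation above a cutoff set at the mean of all screened compounds plus 3 SD, cut at about 10% in these data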
PolyA inhibitor: polyadenylation inhibitors in yeast reporter cells, primary screen, luminescence, S. cerevisiae; actives 0.02% (n = 300,000); AID 1875, 2009; S. cerevisiae SKY197-pL101 polyadenylation reporter, beta-gal luminescence; efflux-impaired pdr1/pdr3 knockout yeast; score 100 = 6 SD above DMSO; activity score, % at 12 µM;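 active = lowest replicate activity score at least 50, where 100 means six control SD above control mean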;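 also: yeast exposed to compound for 9 h at 30 °C; higher score means more reporter readthrough which indicates perturbed polyadenylation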
DAX1 inh-2: DAX1 (NR0B1) inhibitors, primary screen, cell-based, HEK293, Gal4-DAX1, luciferase luminescence. actives 0.99% (n = 340,000). Nuclear receptor subfamily 0 group B member 1 (Homo sapiens), P51843. inhibition, % at 6.75 µM. HEK293 Gal4-DAX1 luciferase reporter;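 active = inhibition above the mean over all tested compounds plus 3 SD, cut at about 4.2% in these data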;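 also: inhibition shows as a rise in luminescence from relieved DAX1 repression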
Target sequence (P51843 207-470 limits assumed): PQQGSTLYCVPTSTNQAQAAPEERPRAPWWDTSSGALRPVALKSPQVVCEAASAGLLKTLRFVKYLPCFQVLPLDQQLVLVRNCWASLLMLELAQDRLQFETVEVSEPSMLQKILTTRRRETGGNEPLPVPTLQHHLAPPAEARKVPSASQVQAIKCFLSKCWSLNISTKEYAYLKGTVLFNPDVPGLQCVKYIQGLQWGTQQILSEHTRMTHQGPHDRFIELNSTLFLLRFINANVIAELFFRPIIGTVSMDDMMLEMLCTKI
ssDAF12 agonist: S. stercoralis DAF-12 nuclear receptor activators, primary screen, cell-based, luminescence, HEK293, GRIP1 co-expression, lit1-tk-luc; Nuclear hormone receptor DAF-12 (Strongyloides stercoralis); HEK293 ssDAF-12/GRIP1 lit1-tk-luc reporter; % of 3 µM dafachronic acid response; activation, % at 6.8 µM; actives 1% (n = 370,000); AID 652126, 2013;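 active = activation above the mean over all tested compounds plus 3 SD, cut at about 0.9% in these data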
DAX1 conf: DAX1 (NR0B1) inhibitors relieving SF-1 repression, confirmation, cell-based, luminescence, HEK293T, full-length DAX-1, SF-1 activated StAR promoter; shares compounds with DAX1 inh-1; HEK293T StAR-promoter luciferase reporter, SF-1/DAX-1 repression; inhibition, % at 6.8 µM; actives 87% (n = 2,400); AID 652134, 2013;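 active = inhibition above the average of every tested compound plus 3 SD, cut at about 3.8% in these data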
SF1 mutant ctr: StAR reporter signal changes without DAX1, counter-screen for DAX1 inhibitor project, cell-based, luminescence, AF-2 mutant SF-1, transactivation; HEK293 StAR-luciferase, SF-1 AF2 mutant; actives 78% (n = 2,400); shares compounds with DAX1 inh-1; AID 652136, 2013; inhibition, % at 6.8 µM;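 active = inhibition above the mean of all tested compounds plus 3 SD, cut at about 3% in these data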
A number is an active result; n = inactive; x = no result shown. Only some compounds are listed: those with a hit (about 4.1% of all), similar ones and a draw of the others.

SMILES	DAX1 inh-1	hcDAF12 agonist	hgDAF-12 ag	PolyA inhibitor	DAX1 inh-2	ssDAF12 agonist	DAX1 conf	SF1 mutant ctr
O=C(Nc1ccc(F)c(Cl)c1)c1csc([C@@H]2C[C@H](O)[C@@H](CO)O2)n1	4.7	n	n	x	x	n	n	n
CCc1ccc(C(=O)NCC2(c3ccccc3)CCOCC2)o1	4.6	n	13	x	n	n	6.7	3.4
CCc1nnc(NC(=O)c2oc3ccc(Br)cc3c2C)s1	n	n	n	x	n	n	x	x
CCc1ccc(NC(=O)c2noc3c2CCc2ccccc2-3)cc1	n	n	n	n	n	n	x	x
CC(=O)C1=C(C)N(Cc2ccc(Br)cc2)C(=S)NC1c1cccc(F)c1 (stereo not given)	n	n	n	x	x	n	x	x
COc1ccc(S(=O)(=O)Nc2c(C)n(C)n(-c3ccccc3)c2=O)cc1C(=O)O	n	n	n	n	n	n	x	x
COc1ccc(N=C(C)C2=C(O)c3ccccc3C2=O)cc1	5.0	n	11.6	n	n	n	19.2	5.9
Cc1cc(NC(=O)Cc2ccccc2)no1	n	n	n	n	n	n	x	x
Cc1ccc(C)c(NC(=O)CN(C)C(=O)c2cc3ccccc3oc2=O)c1	5.9	n	n	x	n	n	6.8	5.6
COC(=O)[C@H]1C[C@@]2(Oc3ccc(Br)cc3)c3ccccc3N(C(=O)OC(C)(C)C)[C@H]2N1C(=O)OC(C)(C)C	n	n	n	x	x	n	x	x
O=C1CC2c3ccccc3CCN2C(=O)CN1Cc1ccccc1 (stereo not given)	n	n	n	x	x	n	x	x
COc1ccc(C(=O)c2c3ccccc3[n+]([O-])n2CCC(N)=O)cc1	n	n	n	n	n	n	x	x
CCN(C(=O)[C@@H](C1CC1)[C@@H](O)c1ccc(C(C)=O)cc1)c1ccccc1	n	n	n	x	x	n	x	x
CNC12CCc3cc(OC)c(OC)c(c31)-c1cc3c(cc1C2)OCO3 (stereo not given)	n	n	n	x	x	n	x	x
O=C(Nc1ccc2c(c1)OCO2)c1cccc(F)c1	n	n	n	n	n	n	x	x
c1ccc(CSc2nc3ncccn3n2)cc1	6.8	n	n	x	n	n	8.4	4.8
C=CCNC(=O)CN(C(=O)Cc1cccc(OC(F)(F)F)c1)c1cccc(Br)c1	n	n	n	x	x	n	x	x
COCC(=O)Nc1cc(C(=O)NCCc2ccccc2)ccc1Cl	5.7	5.8	n	n	n	n	9.3	3.3
O=C(CCCN1C(=O)S/C(=C/C=C/c2ccccc2)C1=O)Nc1ccc(C(=O)O)cc1	5.3	n	n	n	n	n	5.2	3.8
Cc1ccc2oc(C(=O)N3CCCCCC3)c(C)c2c1	5.3	n	n	n	n	n	5.2	3.5
O=C(NCc1ccco1)Nc1c(Cl)cc(Cl)cc1Cl	n	n	n	x	x	n	x	x
O=C(Nc1ccc(N2CCN(C(=O)c3ccccc3)CC2)cc1)c1ccc(Br)o1	n	n	n	n	n	n	x	x
COc1cccc(NC(=O)N2CCc3ccccc3C2)c1	6.1	n	n	n	n	n	8.4	7.1
